# Results published in PubChem BioAssay (NCATS).
# Inconclusive results are not listed. Entries that show only a call come without a potency. Unmarked numbers belong to inactive results. Activity calls are given as the source filed them. Calls come from the whole dose curve; as a rule, active = well fitted cell-killing curve with a large enough effect; inconclusive = small, poorly fitted or top-dose-only effect, or effect the other way; inactive = no such curve, though single readings can be large or run the other way.
# Legend:
# [1] = Viability qHTS for spleen associated tyrosine kinase inhibitor (SYKi) naive MV4-11 cells (AID 1963823); note: nearly all actives have a fitted effect of over 40% in size
# Outline: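 CellTiter-Glo luminescence, 10 min room-temperature incubation, gave viability. Cells: naive MV4-11 (500/well), treated 72 hr at 37 C, 5% CO2.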
# [2] = Viability qHTS for spleen associated tyrosine kinase inhibitor (SYKi) drug resistant MV4-11 cells (AID 1963824); note: nearly all actives have a fitted effect of over 35% in size
# Outline: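 SYK-inhibitor-resistant MV4-11 AML cells were seeded at 500 per well onto compound and cultured 72 hours (37 °C, 5% CO2). CellTiter-Glo was then added, and after 10 min at room temperature, luminescence gave viability.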
# Potency is the fitted concentration of half-maximal effect.
Structure (SMILES),Potency [1],Potency [2],viability (% of control) [1],"viability, % of control [2]"
Cc1ccc(NC(=O)c2cccc(C(C)(C)C#N)c2)cc1Nc1ccc2ncn(C)c(=O)c2c1,1.18 µM (active),1.48 µM (active),–,–
C[C@@H]1O[C@@H](O[C@H]2[C@H](OC(=O)C34CCC(C)(C)CC3C3=CCC5C6(C)CC(O)C(O[C@@H]7O[C@H](CO)[C@@H](O)[C@H](O)[C@H]7O)C(C)(C(=O)O)C6CCC5(C)C3(CO)CC4)O[C@H](C)[C@H](O)[C@@H]2O)[C@H](O)[C@H](O)[C@H]1O[C@@H]1OC[C@@H](O)[C@H](O)[C@H]1O (some centres undefined),–,–,87% [at 9.25 µM],109% [at 9.25 µM]
C[C@@H]1O[C@@H](O[C@H]2[C@H](OC(=O)[C@]34CCC(C)(C)C[C@H]3C3=CCC5[C@@]6(C)C[C@H](O)[C@H](O[C@@H]7O[C@H](CO)[C@@H](O)[C@H](O)[C@H]7O)[C@@](C)(CO)C6[C@H](O)C[C@@]5(C)[C@]3(C)C[C@H]4O)OC[C@H](O)[C@@H]2O)[C@H](O)[C@H](O)[C@H]1O[C@@H]1OC[C@@H](O)[C@H](O[C@H]2OC[C@](O)(CO)[C@H]2O)[C@H]1O (some centres undefined),–,–,84.5% [at 9.25 µM],104% [at 9.25 µM]
O=C(OC[C@H]1O[C@H](O[C@]2(CO)O[C@H](CO)[C@@H](O)[C@@H]2O)[C@H](O)[C@@H](O)[C@@H]1O)c1ccc(O)cc1,inactive,inactive,–,–
Cc1cn(C2C[C@H](O)[C@@H](CO)O2)c(=O)[nH]c1=O (some centres undefined),inactive,inactive,–,–
C=CC(C)(O)CC/C=C(\C)C(=O)O[C@@H]1[C@@H](O)[C@H](OC(C)(C=C)CC/C=C(\C)C(=O)O)O[C@H](CO)[C@H]1OC(=O)/C(C)=C/CCC(C)(O)C=C (some centres undefined),inactive,inactive,–,–
CC(C)C1NC(=O)C2CCCN2C1=O (centres undefined),inactive,inactive,–,–
COC(=O)C(C)C1CCC2(C)C(=O)C=CC(C)(O)C2C1O (centres undefined),inactive,inactive,–,–
C/C(=C/CCC(CO)C1CCC2(C)C3CCC4C(C)(C)C(OC5OC(CO)C(O)C(O)C5O)CC(O)C45CC35CCC12C)COC1OC(CO)C(O)C(O)C1O (centres undefined),inactive,inactive,–,–
C/C=C1/[C@H](O[C@@H]2O[C@H](CO)[C@@H](O)[C@H](O)[C@H]2O)OC=C(C(=O)OC)[C@H]1CC(=O)OCCc1ccc(O)c(O)c1,inactive,inactive,–,–
COC(=O)[C@H](Cc1ccc([N+](=O)[O-])cc1)NC(=O)c1cccc2ccccc12,5.8 µM (active),4.11 µM (active),–,–
C[C@@H]1C[C@H]2[C@@H]3CCC4=CC(=O)C=C[C@]4(C)[C@@]3(F)[C@@H](O)C[C@]2(C)[C@@]1(O)C(=O)COP(=O)(O)O,inactive,inactive,–,–
CCCOc1ccc(-c2nc(OC)c3ccccc3n2)cc1,inactive,inactive,–,–
CC1(C)CC2C3=CCC4C5(C)CCC(OC6OC(C(=O)O)C(O)C(O)C6OC6OC(CO)C(O)C(O)C6OC6OC(CO)C(O)C(O)C6O)C(C)(CO)C5CCC4(C)C3(C)CCC2(C)C(OC2OCC(O)C(OC3OC(CO)C(O)C(O)C3O)C2O)C1O (centres undefined),–,–,96.2% [at 9.25 µM],112% [at 9.25 µM]
C=C(NC(=O)C(=C)NC(=O)c1csc(C2=NC3c4csc(n4)C4NC(=O)c5csc(n5)C(C(C)(O)C(C)O)NC(=O)C5CSC(=N5)/C(=C/C)NC(=O)C(C(C)O)NC(=O)c5csc(n5)C3(CC2)NC(=O)C(C)NC(=O)C(=C)NC(=O)C(C)NC(=O)C(C(C)CC)NC2C=Cc3c(C(C)O)cc(nc3C2O)C(=O)OC4C)n1)C(N)=O (centres undefined),1.3 µM (active),0.58 µM (active),–,–
[N-]=[N+]=N[C@]1(CO)O[C@@H](n2ccc(=O)[nH]c2=O)[C@@H](O)[C@@H]1O,inactive,inactive,–,–
C[C@@H]1O[C@@H](OC[C@H]2O[C@@H](OCCc3ccccc3)[C@H](O)[C@@H](O)[C@@H]2O)[C@H](O)[C@H](O)[C@H]1O,inactive,inactive,–,–
